Pf growth 96h – Primary qHTS for delayed death inhibitors of the malarial parasite plastid, 96 hour incubation; AID 504834, 2011; P. falciparum luciferase reporter growth, 96 h; hit rate 6.9% among 320,000; Potency, µM (doses to about 28.7 µM), for the others: top-dose activity change, negative = inhibition, hits mostly inhibitors; also: potency is read from the fitted curve at half-maximal effect
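P. falciparum expressing integrated firefly luciferase grown in erythrocytes (2% hematocrit, 0.05% parasitemia final) with compounds for 96 hours at 37 C, 5% CO2. Growth inhibition read as loss of luminescence after adding luciferase detection reagent.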
HCV inhibitor – qHTS Assay for Inhibitors of Hepatitis C Virus (HCV); Huh7.5.1 HCVcc-Cre infection, luciferase reporter, 44 h; Potency, µM (highest dose often 41.8 µM), for inactives: top-dose activity change, negative = inhibition, most hits filed as inhibitors; hit rate 3.4% among 340,000; AID 651820, 2012; also: potency is read from the fitted curve at half-maximal effect
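Luciferase read-out (15 sec integration) after a 15 min room-temperature substrate step quantifies HCVcc-Cre infection. Cells, 1,000 per well, had compound added 4 h post-plating, then virus at ~0.5 moi, and were cultured 44 h.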
HCMV antiviral – qHTS Assay for inhibitors of the human cytomegalovirus (HCMV) | HFF cells, HCMV-luciferase reporter, 72 h; active compounds read low | activity change, negative = inhibition, % at 57.5 µM | hit rate 4.5% among 410,000 | AID 1259415, 2018; in the data active = activity change below about -60%; inconclusive = no clear call, values can overlap the other calls; inactive = above about -39%
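Screen run at 2 compound doses on HFFs infected with reporter HCMV, MOI 1 PFU/cell. Luciferase activity from cell lysates at 72 h post infection gave inhibition relative to buffer-only and Salinomycin wells.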
Pf growth 48h – Primary qHTS for delayed death inhibitors of the malarial parasite plastid, 48 hour incubation; P. falciparum luciferase growth in erythrocytes, 48 h; AID 504832, 2011; Potency, µM (top dose mostly 28.7 µM), without a hit: at the highest dose activity change, negative = inhibition, actives largely listed as inhibitors; hit rate 5.9% among 310,000; also: potency is read from the fitted curve at half-maximal effect
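Here the parasites carry a stable luciferase gene and grow inside erythrocytes in Albumax-based RPMI medium with compound for one erythrocytic cycle. Activity is scored as loss of luminescent signal.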
The depositor's hits bear a star; ? = inconclusive; nt = not tested or not shown; [ ] = dose if it differs, or a comment. Only some compounds are listed: those with a hit (about 13% of all), similar ones and a draw of the others. Unless noted, calls follow the shape of the dose curve; as a rule, active = well fitted inhibition curve with a large enough effect; inconclusive = small, poorly fitted or top-dose-only effect, or another doubt; inactive = no such curve, though single readings can be large or run the other way. % is scaled to controls: 0 for no effect and ±100 for the full control effect.

SMILES | Pf growth 96h | HCV inhibitor | HCMV antiviral | Pf growth 48h
Cc1cccc(NC(=O)NC(C)C(c2cccs2)N2CCOCC2)c1 (centres undefined) | ? | 6% | -67* | -13%
CCN1C(=O)/C(=C/c2nc3ccccc3c(=O)n2-c2ccc(C)cc2)c2ccccc21 | ? | -10% | -78* | ?
CC(C)(C)NC(=O)CN(c1cccc([N+](=O)[O-])c1)S(=O)(=O)c1ccccc1 | 33% | ? | -5 | 3%
O=C(c1cc(Cl)nc2ccccc12)N1CCN(Cc2ccc3c(c2)OCO3)CC1 | -28% | 6% | 5 | ?
COc1cc(Cl)c(C)cc1NC(=O)c1c(C)oc2nc(C)nc(N3CCCC3)c12 | nt | nt | 89 | nt
CN(C)c1ccc(NC(=O)Nc2ccc3c(c2)c(=O)n(C)n3Cc2ccc(Cl)cc2)cc1 | nt | nt | -88* | nt
CC(C(=O)OCC(=O)c1ccc(Br)cc1)N1C(=O)C2C3C=CC(C3)C2C1=O (centres undefined) | -2% | -5% | 13 | 27%
O=C(CS(=O)(=O)c1cccc2nsnc12)NCc1ccc(Cl)cc1 | nt | nt | -19 | nt
CN1CCN(C(=O)c2ccccc2NC(=O)c2ccc(C(C)(C)C)cc2)CC1 | ? | 19% | nt | -10%
COc1ccc(CCNC(=O)Cn2c(=O)nc(-c3ccccc3F)c3cc(Cl)ccc32)cc1OC | nt | nt | 157 | nt
COC(=O)[C@@]1(Cc2ccc(OC)cc2)[C@@H]2C(=CC(=O)[C@H]2CC(=O)C(=O)N(C)C)CN1C(=O)c1ccccc1 | 9.3µM* | 13µM* | -80* | 15µM*
CCC(CC)C(Nc1ccccc1C(C)=O)C(=O)NC1CCCCC1 (centres undefined) | nt | nt | -34 | nt
Cc1nc2nncn2c(Nc2ccc(F)cc2)c1C | nt | nt | -30 | nt
CCOC(=O)C(=O)/C(C#N)=C/Nc1ccccc1 | 10% | -4% | 0 | nt
Cc1oc2c(CN3CCCC(C)C3)c(O)ccc2c(=O)c1-c1ccccc1 (centres undefined) | 8.3µM* | 3% | -32 | 6.6µM*
COc1ccccc1NC(=O)C1=C(C)NC(SCC(=O)c2ccc(C)cc2)=C(C#N)C1c1ccco1 (centres undefined) | 3%[5.75 µM] | nt | -14 | nt
O=C(Cn1cc(C(=O)C2CCCCC2)c2ccccc21)Nc1ccccc1Cl | nt | nt | -14 | nt
CC(=O)Nc1ccc(S(=O)(=O)N2CCN=C2SCc2ccc(C)cc2)cc1 | 53% | ? | 17 | 45%
COc1ccc(CCN2C(=O)c3[nH]nc(-c4ccccc4O)c3C2c2ccc(O)c(OC)c2)cc1 (centres undefined) | nt | nt | -12 | nt
NC(=O)CSc1nc2ccccc2n1-c1ccccc1 | 9.3µM* | -17% | 4 | -16%
Cc1ccn2c(c1)nc(=O)c1cc(S(=O)(=O)N3CCCCC3)c(Cl)cc12 | nt | nt | 1 | nt
Cc1cc(N2CCN(c3nc(-c4ccc([N+](=O)[O-])cc4)cs3)CC2)c2ccccc2n1 | 26% | 6.3µM* | -23 | ?
Cc1cccc2nc(-c3ccccc3)c(-c3ccc(CN4CCC(n5cc(-c6ccccc6)[nH]c5=O)CC4)cc3)nc12 | nt | nt | -13 | nt
CO[C@H]1[C@H](O[C@H]2O[C@@H](C)[C@@H](O[C@@H]3C[C@](C)(O)[C@H](OC(=O)CC(C)C)[C@H](C)O3)[C@@H](N(C)C)[C@@H]2O)[C@@H](CC=O)C[C@@H](C)[C@@H](O)/C=C\C=C/C[C@@H](C)OC(=O)C[C@H]1OC(C)=O | 0.41µM* | nt | nt | 4.5µM*
COC(=O)C1C(O)C(C)C(O)C(C)/C=C\C=C(/C)C(=O)Nc2c(C)c(OC(C)=O)c3c(c2O)C(=O)C(C)=C2OCOC(=C23)/C(C)=C/C(C)(O)C(O)C(C)C1O (centres undefined) | 9.3µM* | 4% | 10 | 12µM*
SMILES | Pf growth 96h | HCV inhibitor | HCMV antiviral | Pf growth 48h
CN(C)C1(CNC(=O)c2ccc(NS(=O)(=O)c3ccc(Cl)c(Cl)c3)cc2)CCCCC1 | 13µM* | ? | -8 | 12µM*
CCOc1ccc(OCC)c(NC(=O)c2cc(-c3cccs3)nc3ccccc23)c1 | nt | nt | -3 | nt
CCOC(=O)C1(Cc2cccc(OC)c2)CCCN(Cc2nccn2CC)C1 (centres undefined) | 12µM* | -4% | -21 | ?
O=C(c1cccc(Cl)c1)N1CCCC(C(=O)N2CCCCCC2)C1 (centres undefined) | 13% | 16% | -24 | ?
COc1ccc2c(c1)CC(C(=O)NCCCN1CCN(c3ccc(F)cc3)CC1)CO2 (centres undefined) | nt | nt | -28 | nt
Cc1ccc(C2(c3ccc(C)cc3)CC2C(=O)NCc2cccnc2)cc1 (centres undefined) | 1.9µM* | ? | -18 | -26%
Cc1cc(-c2ccccc2)nc(N/N=C/c2ccc(O)cc2)n1 | ? | 11µM* | -16 | ?
C[n+]1c(-c2ccccc2)cc(-c2ccc(O)cc2)cc1-c1ccccc1 | 2.1µM* | 7% | -36 | ?
Cc1sc2nc(CN3CCCCC3)nc(N3CCN(C(=O)c4ccco4)CC3)c2c1C | ? | ? | -7 | 7.4µM*
COc1cc(CN2CC(=O)N(c3ccc(C)c(Cl)c3)C2=S)cc(OC)c1OC | -1% | -14% | -32 | 2.1µM*
OC(c1ccc(F)cc1)C(CN1CCOCC1)c1ccccc1 (centres undefined) | 10µM* | 20% | -1 | 12µM*
CC(C)[C@@]1(NC(=O)[C@@H]2C=C3c4cccc5[nH]cc(c45)C[C@H]3N(C)C2)O[C@@]2(O)[C@@H]3CCCN3C(=O)[C@H](Cc3ccccc3)N2C1=O | 2.3µM* | -3%[8.37 µM] | nt | 2.9µM*
CN(CCCC[C@H](CNCc1ccc(-c2ccccc2)cc1)N1C[C@H](c2ccccc2)N(CCc2ccc(Cl)c(Cl)c2)C(=O)C1=O)Cc1ccc(-c2ccccc2)cc1 | 3.7µM* | nt | nt | ?
Cc1ccc(C)c(NC(=O)c2cnn(-c3ccc(F)cc3F)c2C2CCNCC2)c1 | nt | nt | 12 | nt
CC(C)(C)OC(=O)N1CCC(c2c(C(=O)N3CCN(C(=O)c4ccco4)CC3)cnn2-c2cccc(Cl)c2)CC1 | 1% | -8% | -19 | 12µM*
O=C(NCCCN1CCC(Cc2ccccc2)CC1)C1CC(=O)N(C2CCCCCC2)C1 (centres undefined) | ? | 4µM* | -2 | nt
COc1ccc([N+](=O)[O-])cc1/C=N/NC(=O)CNC(=O)C(c1ccccc1)c1ccccc1 | -2% | ? | -27 | 25%
Cc1ccccc1C(=O)N1c2ncnn2C2(CCCCC2)[C@@H]2CCCC[C@@H]21 | nt | nt | -12 | nt
Cc1cc(NC(=O)N2CCC(CN3CCOCC3)CC2)ccc1Br | nt | nt | 47 | nt
O=C(N[C@H]1CC[C@@]23CCCN2C(=O)CCC[C@H]3[C@H]1Cc1ccccc1)C(c1ccccc1)c1ccccc1 | nt | nt | -18 | nt
CCN1/C(=C(\O)c2ccccc2)C(=O)c2ccccc2S1(=O)=O | 12% | 6% | -88* | ?
COc1ccc(CCNCc2cccn2C)cc1 | 1.5µM* | 7% | 1 | -17%
CC1CCN(c2nc3nonc3nc2Nc2ccc(F)cc2)CC1 | 13% | 11µM* | ? | ?
O=C(CN(c1cccc(Br)c1)S(=O)(=O)c1ccccc1)N/N=C/c1cc([N+](=O)[O-])ccc1O | nt | ? | -94* | nt
Cc1ccc(NC(=O)Cn2nc(Cc3ccncc3)c3ccccc3c2=O)c(Cl)c1 | nt | nt | -97* | nt
CCS(=O)(=O)n1nc(-c2ccccc2)cc1N | 1.3µM* | 8% | -7 | nt
CCOc1cc(/C=N/Nc2nc(-c3cccc(S(=O)(=O)N4CCCC4)c3)cs2)ccc1O | 10µM* | 10µM* | ? | 9.3µM*
